# Measurements reported in PubChem BioAssay AID1159580 (chemical genetic matrix, 2015).
# Where “and” joins values, the source holds several entries; their conditions need not be identical. Identical values can stand only once. The campaign covered roughly 5,500 compounds. About 2,000 (36%) were called active. Not shown: some 18% with an inconclusive outcome. This is one part of the list. A number with no mark means an inactive call. No stated cut-off is given here; in the data, active means normalized growth mostly below about 0.91 (no sharp cut-off); inconclusive means no clear call, values can overlap the other calls; inactive means mostly above about 0.92.
# Assay: chemical genetic growth profiling, strain panel (AID 1159580);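 further: tested at 20 µM; growth read once vehicle control cultures reached saturation at 30 °C; 1 = growth at the plate median or of vehicle wells; lower values mean less growth of the strain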
# Conditions: S. cerevisiae deletion strains, growth OD
compound,measurement,setting,value
C[C@@H]1CC[C@H]2C(C)(C)C3CC12CC[C@@]3(C)O (stereo partly specified),normalized growth,"locus YAL021C, strain ccr4, hits give low values",0.942
same,normalized growth,"locus YAL026C, strain drs2, hits give low values",0.918
same,normalized growth,"locus YAL030W, strain snc1, hits give low values",0.884 (active)
same,normalized growth,"locus YBL061C, strain skt5, hits give low values",0.754 (active)
same,normalized growth,"locus YBR009C, strain hhf1, hits give low values",0.658 (active)
same,normalized growth,"locus YBR021W, strain FUR4, hits give low values",0.935
same,normalized growth,"locus YBR023C, strain chs3, hits give low values",0.7 (active)
same,normalized growth,"locus YBR171W, strain sec66, hits give low values",0.962
same,normalized growth,"locus YBR229C, strain ROT2, hits give low values",1.02
same,normalized growth,"locus YBR231C, strain swc5, hits give low values",0.862 (active)
same,normalized growth,"locus YBR279W, strain paf1, hits give low values",0.907 (active)
same,normalized growth,"locus YCL011C, strain gbp2, hits give low values",0.811 (active)
same,normalized growth,"locus YCL016C, strain dcc1, hits give low values",0.859 (active)
same,normalized growth,"locus YCL029C, strain bik1, hits give low values",1.01
same,normalized growth,"locus YCL061C, strain MRC1, hits give low values",0.952
same,normalized growth,"locus YCL069W, strain vba3, hits give low values",0.977
same,normalized growth,"locus YCR088W, strain abp1, hits give low values",0.976
same,normalized growth,"locus YDL005C, strain med2, hits give low values",0.848 (active)
same,normalized growth,"locus YDL035C, strain GPR1, hits give low values",0.979
same,normalized growth,"locus YDL040C, strain nat1, hits give low values",0.952
same,normalized growth,"locus YDL074C, strain BRE1, hits give low values",0.913
same,normalized growth,"locus YDL101C, strain DUN1, hits give low values",0.988
same,normalized growth,"locus YDL185W, strain tfp1, hits give low values",0.99
same,normalized growth,"locus YDL192W, strain arf1, hits give low values",0.872 (active)
same,normalized growth,"locus YDR001C, strain nth1, hits give low values",1.01
same,normalized growth,"locus YDR101C, strain arx1, hits give low values",0.939
same,normalized growth,"locus YDR137W, strain rgp1, hits give low values",0.67 (active)
same,normalized growth,"locus YDR150W, strain NUM1, hits give low values",1.02
same,normalized growth,"locus YDR159W, strain sac3, hits give low values",0.603 (active)
same,normalized growth,"locus YDR162C, strain NBP2, hits give low values",1
same,normalized growth,"locus YDR195W, strain ref2",0.318 (active)
same,normalized growth,"locus YDR297W, strain sur2, hits give low values",0.906 (active)
same,normalized growth,"locus YDR318W, strain mcm21, hits give low values",0.95
same,normalized growth,"locus YDR334W, strain swr1, hits give low values",1
same,normalized growth,"locus YDR335W, strain msn5, hits give low values",0.928
same,normalized growth,"locus YDR388W, hits give low values",0.969
same,normalized growth,"locus YDR392W, strain spt3, hits give low values",0.301 (active)
same,normalized growth,"locus YDR502C, strain sam2, hits give low values",0.924
same,normalized growth,"locus YEL003W, strain gim4, hits give low values",0.848 (active)
same,normalized growth,"locus YEL037C, strain rad23, hits give low values",0.973
same,normalized growth,"locus YEL061C, strain CIN8 (second series), hits give low values",0.875 (active)
same,normalized growth,"locus YEL061C, strain CIN8, hits give low values",0.917 (active)
same,normalized growth,"locus YER015W, strain faa2, hits give low values",0.86 (active)
same,normalized growth,"locus YER016W, strain bim1, hits give low values",0.904 (active)
same,normalized growth,"locus YER110C, hits give low values",0.984
same,normalized growth,"locus YER111C, strain swi4, hits give low values",0.77 (active)
same,normalized growth,"locus YER155C, strain BEM2 (second series), hits give low values",0.74 (active)
same,normalized growth,"locus YER155C, strain BEM2, hits give low values",0.876 (active)
same,normalized growth,"locus YER167W, strain BCK2, hits give low values",0.948
same,normalized growth,"locus YFR010W, strain ubp6, hits give low values",0.863 (active)
same,normalized growth,"locus YGL078C, strain dbp3, hits give low values",0.955
same,normalized growth,"locus YGL086W, strain mad1, hits give low values",0.911 (active)
same,normalized growth,"locus YGL167C, strain pmr1, hits give low values",1.01
same,normalized growth,"locus YGL173C, strain kem1, hits give low values",0.795 (active)
same,normalized growth,"locus YGL227W, strain vid30, hits give low values",0.969
same,normalized growth,"locus YGL240W, strain doc1, hits give low values",0.805 (active)
same,normalized growth,"locus YGL248W, strain PDE1, hits give low values",0.968
same,normalized growth,"locus YGL253W, strain hxk2, hits give low values",0.897 (active)
same,normalized growth,"locus YGR135W, strain pre9, hits give low values",0.922
same,normalized growth,"locus YGR252W, strain gcn5, hits give low values",0.97
same,normalized growth,"locus YHR013C, strain ard1, hits give low values",0.961
same,normalized growth,"locus YHR027C, strain rpn1, hits give low values",0.888 (active)
same,normalized growth,"locus YHR030C, strain SLT2, hits give low values",0.93 and 0.993
same,normalized growth,"locus YHR079C, strain IRE1 (second series), hits give low values",1.02
same,normalized growth,"locus YHR079C, strain IRE1, hits give low values",0.99
same,normalized growth,"locus YHR094C, strain hxt1, hits give low values",0.992
same,normalized growth,"locus YHR129C, strain ARP1, hits give low values",0.968
same,normalized growth,"locus YHR142W, strain chs7, hits give low values",0.605 (active)
same,normalized growth,"locus YHR200W, strain rpn10, hits give low values",0.941
same,normalized growth,"locus YIL066C, strain RNR3, hits give low values",0.937
same,normalized growth,"locus YIL073C, strain SPO22, hits give low values",0.974
same,normalized growth,"locus YIL125W, strain kgd1, hits give low values",0.959
same,normalized growth,"locus YIR030C, strain dcg1, hits give low values",0.987
same,normalized growth,"locus YJL092W, strain hpr5, hits give low values",0.968
same,normalized growth,"locus YJL095W, strain BCK1 (second series), hits give low values",0.699 (active)
same,normalized growth,"locus YJL095W, strain BCK1, hits give low values",0.927 and 1.01
same,normalized growth,"locus YJL115W, strain asf1, hits give low values",0.996
same,normalized growth,"locus YJL129C, strain trk1, hits give low values",0.859 (active)
same,normalized growth,"locus YJL134W, strain LCB3, hits give low values",1.01
same,normalized growth,"locus YJL154C, strain vps35, hits give low values",0.983
same,normalized growth,"locus YJL164C, strain tpk1, hits give low values",0.753 (active)
same,normalized growth,"locus YJL166W, strain qcr8, hits give low values",0.669 (active)
same,normalized growth,"locus YJL168C, strain set2, hits give low values",0.986
same,normalized growth,"locus YJL187C, strain SWE1 (second series), hits give low values",0.986
same,normalized growth,"locus YJL187C, strain SWE1, hits give low values",0.833 (active)
same,normalized growth,"locus YJR043C, strain POL32, hits give low values",0.97
